{"source": "PubChem BioAssay AID651903", "about": "(Broad Institute, 2012)", "note": "Among all 22,000 compounds or so, about 1,100 (5%) were called active. What follows is part of a selection rich in actives, with near analogues and random picks from the rest. Values without a mark were called inactive. No stated cut-off is given here; in the data, active means activity score above about 55%; inconclusive means no clear call, values can overlap the other calls; inactive means below that.", "data": [{"experiment": "inhibitors of intracellular Trypanosoma cruzi, primary screen, cell-based, plate reader, single point, set 2 (AID 651903);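 further: parasites and compound incubated about four days before reading; 0% = median of neutral control wells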", "conditions": "intracellular Trypanosoma cruzi in host cells, at 5.01 µM, hits give high values", "values": [{"compound": "COc1ccc(NC(=O)Nc2ccc3c(c2)CC(=O)N([C@@H](C)CO)C[C@H](C)[C@@H](CN(C)CC2CCCCC2)O3)cc1", "activity score (inhibition)": "-4.28%"}, {"compound": "COc1ccc(CN(C)C[C@H]2Oc3c(NC(=O)NC4CCCCC4)cccc3C(=O)N([C@@H](C)CO)C[C@@H]2C)cc1", "activity score (inhibition)": "-5.36%"}, {"compound": "C[C@H](CO)N1C[C@H](C)[C@@H](CN(C)Cc2ccccc2)Oc2ccc(NC(=O)Nc3ccc4c(c3)OCO4)cc2C1=O", "activity score (inhibition)": "-2%"}, {"compound": "C[C@@H]1CN([C@@H](C)CO)C(=O)c2cccc(NC(=O)CCCCCC(=O)Nc3ccccc3N)c2O[C@@H]1CN(C)CC1CCCCC1", "activity score (inhibition)": "17.2%"}, {"compound": "COc1ccc(NC(=O)Nc2cccc3c2O[C@H](CN(C)Cc2ccncc2)[C@@H](C)CN([C@@H](C)CO)C3=O)cc1", "activity score (inhibition)": "2.96%"}, {"compound": "C[C@@H]1CN([C@H](C)CO)C(=O)Cc2cc(NC(=O)Nc3ccc4c(c3)OCO4)ccc2O[C@H]1CN(C)Cc1ccc(C(F)(F)F)cc1", "activity score (inhibition)": "64.6% (active)"}, {"compound": "C[C@H]1CN([C@@H](C)CO)C(=O)Cc2cc(NC(=O)Cc3cn(C)c4ccccc34)ccc2O[C@@H]1CN(C)Cc1ccccc1", "activity score (inhibition)": "57.4% (active)"}, {"compound": "C[C@@H]1CN([C@H](C)CO)C(=O)c2cc(NC(=O)Cn3cnnn3)ccc2O[C@@H]1CN(C)Cc1ccc(C(F)(F)F)cc1", "activity score (inhibition)": "-1.8%"}, {"compound": "C[C@@H]1CN([C@H](C)CO)C(=O)Cc2cc(NC(=O)Nc3cccc4ccccc34)ccc2O[C@@H]1CN(C)Cc1ccc(C(=O)O)cc1", "activity score (inhibition)": "-16%"}, {"compound": "C[C@H](CO)N1C[C@H](C)[C@H](CN(C)CC2CCCCC2)Oc2ccc(NC(=O)CCN3CCOCC3)cc2CC1=O", "activity score (inhibition)": "-39.1%"}, {"compound": "COc1ccc(CN(C)C[C@@H]2Oc3ccc(NC(=O)Nc4ccc(OC)cc4)cc3CC(=O)N([C@H](C)CO)C[C@H]2C)cc1", "activity score (inhibition)": "12%"}, {"compound": "CNC[C@@H]1Oc2c(NC(=O)Nc3ccc(OC)cc3)cccc2C(=O)N([C@@H](C)CO)C[C@@H]1C", "activity score (inhibition)": "-23.4%"}, {"compound": "C[C@@H]1CN([C@H](C)CO)C(=O)Cc2cc(NC(=O)Nc3cccc4ccccc34)ccc2O[C@@H]1CN(C)Cc1ccc(C(F)(F)F)cc1", "activity score (inhibition)": "67.4% (active)"}, {"compound": "Cc1ccc(S(=O)(=O)N(C)C[C@@H]2Oc3ccc(NC(=O)Cn4cnnn4)cc3CC(=O)N([C@H](C)CO)C[C@H]2C)cc1", "activity score (inhibition)": "9.72%"}, {"compound": "C[C@@H]1CN([C@H](C)CO)C(=O)Cc2cc(NC(=O)Cc3ccccc3)ccc2O[C@@H]1CN(C)Cc1ccccc1", "activity score (inhibition)": "5.2%"}, {"compound": "C[C@H]1CN([C@@H](C)CO)C(=O)Cc2cc(NC(=O)Nc3ccc(C(F)(F)F)cc3)ccc2O[C@H]1CN(C)Cc1ccc(C(=O)O)cc1", "activity score (inhibition)": "-28.2%"}, {"compound": "C[C@@H]1CCCCO[C@@H](CN(C)Cc2ccc(C(F)(F)F)cc2)[C@@H](C)CN([C@H](C)CO)C(=O)c2cc(NC(=O)Nc3ccccc3)ccc2O1", "activity score (inhibition)": "67.7% (active)"}, {"compound": "COc1ccc(CN(C)C[C@H]2Oc3ccc(NC(=O)Cc4ccccc4)cc3CC(=O)N([C@@H](C)CO)C[C@@H]2C)cc1", "activity score (inhibition)": "71.7% (active)"}, {"compound": "C[C@@H]1CN([C@H](C)CO)C(=O)c2cc(NC(=O)Cc3cn(C)c4ccccc34)ccc2O[C@H]1CN(C)S(C)(=O)=O", "activity score (inhibition)": "-9.14%"}, {"compound": "C[C@H](CO)N1C[C@H](C)[C@@H](CN(C)Cc2ccc(C(F)(F)F)cc2)Oc2c(NC(=O)NC3CCCCC3)cccc2C1=O", "activity score (inhibition)": "78.1% (active)"}, {"compound": "C[C@H](CO)N1C[C@H](C)[C@@H](CN(C)Cc2ccc(C(=O)Nc3ccccc3N)cc2)Oc2c(NC(=O)c3ccc(-c4nccs4)cc3)cccc2C1=O", "activity score (inhibition)": "64% (active)"}, {"compound": "Cc1ccc(S(=O)(=O)Nc2cccc3c2O[C@H](CN(C)C(=O)Nc2ccc(C(F)(F)F)cc2)[C@@H](C)CN([C@@H](C)CO)C3=O)cc1", "activity score (inhibition)": "-14.4%"}, {"compound": "Cc1ccc(S(=O)(=O)N(C)C[C@H]2Oc3c(NC(=O)c4ccc(-c5nccs5)cc4)cccc3C(=O)N([C@H](C)CO)C[C@H]2C)cc1", "activity score (inhibition)": "69.5% (active)"}, {"compound": "C[C@@H]1CN([C@@H](C)CO)C(=O)Cc2cc(NC(=O)Nc3ccccc3)ccc2O[C@@H]1CN(C)S(=O)(=O)c1ccc(F)cc1", "activity score (inhibition)": "5.25%"}, {"compound": "C[C@@H]1CN([C@H](C)CO)C(=O)CCCn2cc(nn2)CO[C@H]1CN(C)S(C)(=O)=O", "activity score (inhibition)": "-20.6%"}, {"compound": "C[C@@H]1CN([C@H](C)CO)C(=O)c2cccc(NC(=O)CCCCCC(=O)Nc3ccccc3N)c2O[C@@H]1CN(C)C(=O)Nc1ccccc1", "activity score (inhibition)": "16.9%"}, {"compound": "Cc1cccc(CN(C)C[C@@H]2OCc3cn(nn3)CCCC(=O)N([C@@H](C)CO)C[C@H]2C)c1", "activity score (inhibition)": "-37.4%"}, {"compound": "C[C@@H]1CN([C@H](C)CO)C(=O)Cc2cc(NC(=O)Nc3ccc4c(c3)OCO4)ccc2O[C@H]1CN(C)Cc1ccc(C(=O)O)cc1", "activity score (inhibition)": "-10.7%"}, {"compound": "C[C@H]1CN([C@@H](C)CO)C(=O)Cc2cc(NS(=O)(=O)c3ccc(Cl)cc3)ccc2O[C@@H]1CN(C)S(=O)(=O)c1ccccc1", "activity score (inhibition)": "9.06%"}, {"compound": "C[C@@H]1CN([C@H](C)CO)C(=O)c2cccc(NC(=O)c3nc4ccccc4s3)c2O[C@@H]1CN(C)C", "activity score (inhibition)": "-35.8%"}, {"compound": "C[C@@H]1CN([C@H](C)CO)C(=O)Cc2cc(NC(=O)Cc3cn(C)c4ccccc34)ccc2O[C@@H]1CN(C)S(=O)(=O)c1ccccc1", "activity score (inhibition)": "47.8%"}, {"compound": "C[C@@H]1CN([C@@H](C)CO)C(=O)c2cccc(N(C)C)c2O[C@H]1CN(C)S(=O)(=O)c1cccs1", "activity score (inhibition)": "-13.3%"}, {"compound": "C[C@@H]1CN([C@H](C)CO)C(=O)c2cccc(NC(=O)Nc3cccc4ccccc34)c2O[C@@H]1CN(C)C(=O)Nc1cccc2ccccc12", "activity score (inhibition)": "4.54%"}, {"compound": "C[C@H]1CN([C@@H](C)CO)C(=O)c2cccc(NC(=O)CCCCCC(=O)Nc3ccccc3N)c2O[C@@H]1CN(C)CC1CCCCC1", "activity score (inhibition)": "81.9% (active)"}, {"compound": "COc1ccc(NC(=O)Nc2cccc3c2O[C@@H](CN(C)Cc2ccncc2)[C@H](C)CN([C@H](C)CO)C3=O)cc1", "activity score (inhibition)": "-7.67%"}, {"compound": "Cc1ccc(S(=O)(=O)N(C)C[C@H]2Oc3c(NS(=O)(=O)c4cn(C)cn4)cccc3C(=O)N([C@@H](C)CO)C[C@H]2C)cc1", "activity score (inhibition)": "-10.8%"}, {"compound": "C[C@@H]1CCCCO[C@H](CN(C)Cc2ccncc2)[C@@H](C)CN([C@H](C)CO)C(=O)c2cc(NC(=O)CCCN(C)C)ccc2O1", "activity score (inhibition)": "-8.02%"}, {"compound": "Cc1noc(C)c1NC(=O)Nc1ccc2c(c1)CC(=O)N([C@@H](C)CO)C[C@@H](C)[C@@H](CN(C)Cc1ccc(Cl)c(Cl)c1)O2", "activity score (inhibition)": "0.719%"}, {"compound": "COc1ccc(-c2cnc3c(c2)C(=O)N([C@H](C)CO)C[C@H](C)[C@H](CN(C)S(=O)(=O)c2ccccc2)O3)cc1", "activity score (inhibition)": "26.3%"}, {"compound": "C[C@H](CO)N1C[C@H](C)[C@@H](CN(C)Cc2ccc(C(F)(F)F)cc2)Oc2ccc(NC(=O)CCC(F)(F)F)cc2C1=O", "activity score (inhibition)": "7.64%"}, {"compound": "C[C@H](CO)N1C[C@H](C)[C@H](CN(C)Cc2ccccc2)Oc2ncc(-c3ccccc3)cc2C1=O", "activity score (inhibition)": "-4.22%"}, {"compound": "Cc1noc(C)c1NC(=O)N(C)C[C@H]1Oc2ccc(NC(=O)Nc3ccc(C(F)(F)F)cc3)cc2CC(=O)N([C@@H](C)CO)C[C@@H]1C", "activity score (inhibition)": "-4.63%"}, {"compound": "C[C@@H]1CN([C@H](C)CO)C(=O)c2cc(NC(=O)Nc3ccc(C(F)(F)F)cc3)ccc2O[C@H]1CN(C)C(=O)Nc1ccccc1", "activity score (inhibition)": "4.44%"}, {"compound": "C[C@@H]1CN([C@@H](C)CO)C(=O)c2cc(NC(=O)c3ccncc3)ccc2O[C@H]1CN(C)Cc1ccc(C(=O)O)cc1", "activity score (inhibition)": "-2.84%"}, {"compound": "C[C@@H]1CN([C@H](C)CO)C(=O)c2cc(NS(=O)(=O)c3cn(C)cn3)ccc2O[C@@H]1CN(C)Cc1ccc(C(=O)Nc2ccccc2N)cc1", "activity score (inhibition)": "3.44%"}, {"compound": "C[C@H](CO)N1C[C@H](C)[C@@H](CN(C)S(=O)(=O)c2ccccc2)Oc2c(NC(=O)c3ccc(-c4nccs4)cc3)cccc2C1=O", "activity score (inhibition)": "20.1%"}, {"compound": "C[C@H](CO)N1C[C@H](C)[C@@H](CN(C)C(=O)Nc2ccccc2)Oc2c(NC(=O)CCCCCC(=O)Nc3ccccc3N)cccc2C1=O", "activity score (inhibition)": "-11.7%"}, {"compound": "C[C@H](CO)N1C[C@H](C)[C@H](CN(C)S(=O)(=O)c2cn(C)cn2)Oc2c(NC(=O)c3ccc(-c4nccs4)cc3)cccc2C1=O", "activity score (inhibition)": "-7.9%"}, {"compound": "C[C@H](CO)N1C[C@H](C)[C@@H](CN(C)S(=O)(=O)c2ccccc2)Oc2c(NS(=O)(=O)c3cn(C)cn3)cccc2C1=O", "activity score (inhibition)": "-8.44%"}, {"compound": "C[C@H]1CN([C@@H](C)CO)C(=O)c2cccc(NC(=O)CCCCCC(=O)Nc3ccccc3N)c2O[C@H]1CN(C)C(=O)Nc1ccccc1", "activity score (inhibition)": "-8.85%"}, {"compound": "COc1ccc(NC(=O)Nc2ccc3c(c2)CC(=O)N([C@H](C)CO)C[C@H](C)[C@H](CN(C)S(=O)(=O)c2ccccc2)O3)cc1", "activity score (inhibition)": "-4.14%"}, {"compound": "Cc1ccc(S(=O)(=O)N(C)C[C@H]2Oc3ccc(NS(=O)(=O)c4ccccc4)cc3CC(=O)N([C@@H](C)CO)C[C@H]2C)cc1", "activity score (inhibition)": "57.7% (active)"}, {"compound": "Cc1noc(C)c1S(=O)(=O)N(C)C[C@H]1Oc2ccc(NC(=O)Nc3cccc4ccccc34)cc2CC(=O)N([C@@H](C)CO)C[C@H]1C", "activity score (inhibition)": "23.8%"}, {"compound": "COc1ccc(CN(C)C[C@@H]2Oc3ccc(NS(=O)(=O)c4ccc(OC)cc4)cc3C(=O)N([C@H](C)CO)C[C@H]2C)cc1", "activity score (inhibition)": "3.29%"}, {"compound": "C[C@@H]1CN([C@H](C)CO)C(=O)c2cccc(NC(=O)c3nc4ccccc4s3)c2O[C@H]1CN(C)S(=O)(=O)c1ccc(Cl)cc1", "activity score (inhibition)": "67.6% (active)"}, {"compound": "C[C@@H]1CN([C@@H](C)CO)C(=O)c2cccc(NC(=O)c3nc4ccccc4s3)c2O[C@H]1CN(C)S(=O)(=O)c1cccs1", "activity score (inhibition)": "28.4%"}, {"compound": "C[C@H]1CN([C@@H](C)CO)C(=O)Cc2cc(NC(=O)Nc3ccc(F)cc3)ccc2O[C@H]1CN(C)S(=O)(=O)c1ccccc1", "activity score (inhibition)": "10.9%"}]}]}
